Records with an inconclusive call do not appear. Unmarked numbers belong to inactive results. Active and inactive are the calls of the source. Calls follow the shape of the dose curve; as a rule, active = well fitted cell-killing curve with a large enough effect; inconclusive = small, poorly fitted or top-dose-only effect, or effect the other way; inactive = flat fitted curve, though single readings scatter.
assay: MultiTox-Fluor Cytotoxicity Assay - LYMP1-002 - Live Cells (AID 955); details: LYMP1-002 lymphoblastoid live-cell protease fluorescence viability; series mostly up to 46.1 µM; viability change, negative = cytotoxic: at the top concentration
Description: NIH Chemical Genomics Center [NCGC]
NIH Molecular Libraries Screening Centers Network [MLSCN]
National Institutes of Environmental Health Sciences [NIEHS]
National Toxicology Program [NTP]
We have developed a 1536-well cell-based assay for quantitative high throughput screening (qHTS) against a number of cell lines to determine in vitro cytotoxicity of small molecules. This particular assay uses a human lymphoblastoid cell line (LYMP1-002) purchased from Coriell Institute.
NCGC Assay Protocol Summary:
The MultiTox-Fluor Cytotoxicity Assay (Promega) is a homogeneous method to simultaneously measure the relative number of live and dead cells in culture by detecting changes in cell membrane integrity. There are two fluorogenic peptide substrates in the assay reagent. Viable cells are determined when the cell-permeant substrate (GF-AFC) enters the cell and is cleaved by protease from live cells resulting in liberated fluorophore. This live-cell protease activity restricted to viable cells is proportional to cell number. The dead cells are determined by using fluorogenic cell-impermeant peptide substrate (bis-AAF-R110) which cleaved by dead cell proteases leaking from damaged cell membrane.
Using the MultiTox-Fluor Cytotoxicity Assay, the relative number of live cells was measured in the lymphoblastoid cell line with complete culture medium following compound treatment for 16 hours. The assay was performed in opaque black Kalypsys 1536-well plates. In the screen, tetraoctylammonium bromide was used as positive control. Library compounds were measured for their ability to cause acute toxicity in the cell line, as reflected by a decrease in live cell protease activity, in a concentration-dependent manner. […] AC50 values were determined from concentration-response data modeled with the standard Hill equation.
qHTS protocol for MultiTox-Fluor Cytotoxicity assay
[Step] [Parameter] [Value] [Description]
1. Reagent; 5 uL; 2500 lymphoblastoid cells/well
2. Time; 5 hr; 37 C incubation
4. Controls; 23 nL; Tetraoctylammonium bromide 6.4pM to 92 uM
5. Time; 16 hr; 37 C incubation
6. Reagent; 5 uL; MuliTox-Fluor Assay reagent
7. Time; 60 min; Room Temperature
8. Detection; live-cell fluorescence (Ex/Em=405/510); EnVision plate reader
Keywords: cell viability, cytotoxicity, lymphoblastoid cell line, fluorescence, NTPHTS, NTPHTS_NCGC, NIEHS, EPA, DSSTox, MLSMR, MLSCN, NIH Roadmap, qHTS, NCGC
% is scaled to controls: 0 for no effect and ±100 for the full control effect; potency is read from the fitted curve at half-maximal effect.

| SMILES | viability change, negative = cytotoxic | Potency |
| --- | --- | --- |
| COP(=O)(OC)O/C(=C\Cl)c1cc(Cl)c(Cl)cc1Cl | -4.6% |  |
| O=Nc1ccc(Nc2ccccc2)cc1 |  | 6.31 µM (active) |
| O=C(CCl)c1ccccc1 |  | 31.6 µM (active) |
| c1cc(OCC2CO2)cc(OCC2CO2)c1 (stereo unspecified) |  | 31.6 µM (active) |
| N#CC(Cl)Cl | -7.02% |  |
| ClC1=C(Cl)C2(Cl)C3C(Cl)C(Cl)CC3C1(Cl)C2(Cl)Cl (stereo unspecified) | -13.9% |  |
| O=[N+]([O-])c1cc(C(F)(F)F)cc([N+](=O)[O-])c1Cl | -8.38% |  |
| CCCCCCCCn1sccc1=O |  | 7.94 µM (active) |
| [Cd+2].[Cl-].[Cl-] | -27.8% |  |
| CN(C)c1ccc(N=O)cc1 |  | 5.01 µM (active) |
| Nc1ccccc1C(=O)OCCc1ccccc1 | -5.46% |  |
| C[C@@H]1CC[C@@]2(OC1)O[C@H]1[C@@H](O)[C@H]3[C@@H]4CC[C@H]5C[C@@H](O[C@@H]6O[C@H](CO)[C@H](O[C@@H]7O[C@H](CO)[C@@H](O)[C@H](O[C@@H]8OC[C@@H](O)[C@H](O)[C@H]8O)[C@H]7O[C@@H]7O[C@H](CO)[C@@H](O)[C@H](O[C@@H]8O[C@H](CO)[C@@H](O)[C@H](O)[C@H]8O)[C@H]7O)[C@H](O)[C@H]6O)[C@H](O)C[C@]5(C)[C@H]4CC[C@]3(C)[C@H]1[C@@H]2C |  | 3.98 µM (active) |
| O=C1C2(Cl)C3(Cl)C4(Cl)C(Cl)(Cl)C5(Cl)C3(Cl)C1(Cl)C5(Cl)C24Cl (stereo unspecified) |  | 31.6 µM (active) |
| C=CC(=O)OCC(CO)(COC(=O)C=C)COC(=O)C=C |  | 3.98 µM (active) |
| FC(F)(F)c1ccc(Cl)cc1 | 0.0435% |  |
| N#CSCSC#N |  | 15.8 µM (active) |
| O=[N+]([O-])C(Br)Br | 2.66% |  |
| C#CCO | 1.7% |  |
| [CH3][Hg][Cl] |  | 12.6 µM (active) |
| O=C(O)C1C(C(=O)O)C2(Cl)C(Cl)=C(Cl)C1(Cl)C2(Cl)Cl (stereo unspecified) | 4.78% |  |
| OC(c1ccc(Cl)cc1)(c1ccc(Cl)cc1)C(Cl)(Cl)Cl | 4.68% |  |
| CC(=O)[O-].CC(=O)[O-].O.O.[Cd+2] | -19.9% |  |
| Clc1ccc(C(c2ccc(Cl)cc2)C(Cl)Cl)cc1 | -14.5% |  |
| C(=NC1CCCCC1)=NC1CCCCC1 | 7.04% |  |
| c1ccc2cc3c(cc2c1)-c1cccc2cccc-3c12 | 20.5% |  |
| Oc1c(Br)c(Br)c(Br)c(Br)c1Br | 8.56% |  |

From PubChem BioAssay (NCATS)
